Assay results from PubChem BioAssay (NCATS).
Several values for one entry are separate records, joined by “and”; a condition that tells them apart may be missing. Equal values may be shown once. Results filed as inconclusive are left out. Activity calls are given as the source filed them. Unless noted, calls come from the whole dose curve; as a rule, active = well fitted curve in the direction sought with a large enough effect; inconclusive = small, poorly fitted or top-dose-only effect, or another doubt; inactive = no such curve, though single readings can be large; an effect the other way counts as inactive or inconclusive.

Assays:
[1] = qHTS assay for small molecule disruptors of the mitochondrial membrane potential - 1 hr assay (AID 651754; calls by dose curve; note: nearly all actives have a fitted effect of over 35% in size; note: potency is the fitted concentration of half-maximal effect)
How it was run: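 Steps: seed HepG2 cells and let attach overnight; pin-transfer compound or vehicle; incubate 1 hr at 37C; add Mito-MPS dye for 30 min; read two-channel fluorescence for monomer and aggregate forms.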

[2] = qHTS assay for small molecule disruptors of the mitochondrial membrane potential - 5 hr assay (AID 651755; calls by dose curve; note: % is set by controls: 0 for no effect and ±100 for the full control effect; nearly all actives have a fitted effect of over 40% in size)
How it was run: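 HepG2 cells (2,000/well), attached overnight, exposed to compound 5 hr at 37C, then Mito-MPS dye 30 min. Fluorescence read for monomers (490/535 nm) and aggregates (540/590 nm).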

[3] = qHTS assay for environmental chemicals that activate the Aryl hydrocarbon Receptor (AhR) signaling pathway (AID 651777); details: 1A2-DRE human hepatoma cells, luciferase, 24 h; activation: active compounds read high; note: % of control where 0% means no effect; nearly all actives have a fitted effect of over 15% in size
How it was run: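 1A2-DRE human hepatoma reporter line; 1,200 cells/well; cmpd or DMSO 24 h, 37 C/5% CO2; One-Glo 30 min RT; luciferase lum.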

[4] = molecular target: Nuclear receptor ROR-gamma (Homo sapiens) (UniProt P51449); assay: qHTS assay for small molecule antagonists of the retinoid-related orphan receptor gamma (ROR-gamma) signaling pathway (AID 651802);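 note: CHO cells with doxycycline-induced ROR-gamma expression; series mostly up to about 92 µM; % is set by controls: 0 for no effect and ±100 for the full control effect; nearly all actives have a fitted effect of over 60% in size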
Sequence of Nuclear receptor ROR-gamma (Homo sapiens) (P51449 whole entry, looked up): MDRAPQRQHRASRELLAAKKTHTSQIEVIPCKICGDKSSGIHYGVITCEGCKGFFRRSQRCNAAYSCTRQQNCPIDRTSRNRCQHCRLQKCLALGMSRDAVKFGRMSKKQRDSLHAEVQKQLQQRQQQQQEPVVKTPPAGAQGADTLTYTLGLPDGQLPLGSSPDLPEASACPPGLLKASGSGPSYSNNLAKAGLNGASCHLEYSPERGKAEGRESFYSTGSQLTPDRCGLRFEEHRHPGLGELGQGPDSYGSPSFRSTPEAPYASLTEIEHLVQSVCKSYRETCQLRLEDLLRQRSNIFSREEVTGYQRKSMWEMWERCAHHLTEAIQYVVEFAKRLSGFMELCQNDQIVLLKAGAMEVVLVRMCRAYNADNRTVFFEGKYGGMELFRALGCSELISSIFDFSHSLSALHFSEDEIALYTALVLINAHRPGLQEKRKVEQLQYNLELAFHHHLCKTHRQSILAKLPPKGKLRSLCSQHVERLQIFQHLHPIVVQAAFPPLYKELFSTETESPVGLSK
How it was run: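 Antagonism is scored as a fall in luminescence from a RORE-luciferase reporter in CHO cells expressing ROR under a TET-inducible promoter, measured 16hr after doxycycline induction in the presence of compound.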

[5] = qHTS assay for small molecule agonists of the antioxidant response element (ARE) signaling pathway measured by Nrf2-dependant transcriptional activity (AID 720636; active = well fitted curve in the direction sought with a large enough effect in the repeat runs; an effect the other way counts as inactive or inconclusive;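 note: HepG2 cells with an ARE-driven luciferase reporter; % of control where 0% means no effect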)
How it was run: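 Cells: ARE-luc HepG2 with Nrf2-responsive luciferase. Medium contained 1% dialyzed FBS. Compound exposure lasted 16 hr at 37 C and 5% CO2, followed by ONE-Glo luciferase detection.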

[6] = qHTS assay for small molecule antagonists of the retinoid-related orphan receptor gamma (ROR-gamma) signaling pathway - cell viability counter screen (AID 720652; active = well fitted curve in the direction sought with a large enough effect in the repeat runs; an effect the other way counts as inactive or inconclusive;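 note: CHO reporter cells with doxycycline-induced ROR-gamma expression; series mostly up to about 92 µM; compound exposure lasted 16 hr before ATP read; % is set by controls: 0 for no effect and ±100 for the full control effect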)
How it was run: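 Cytotoxicity is quantified via intracellular ATP (CellTiter-Glo luminescence) in doxycycline-induced CHO ROR response element-luciferase reporter cells treated with compound for 16 hr at 37 C, 5% CO2.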

[7] = qHTS assay for small molecule agonists of the antioxidant response element (ARE) signaling pathway measured by Nrf2-dependant transcriptional activity - cell viability counter screen (AID 720653; active = well fitted curve in the direction sought with a large enough effect in the repeat runs; an effect the other way counts as inactive or inconclusive; note: % is set by controls: 0 for no effect and ±100 for the full control effect); details: ARE-bla HepG2 viability, CellTiter-Glo ATP luminescence, 16 h; active compounds read low
How it was run: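 ARE-bla HepG2 cells treated with compounds for 16 h at 37C; this counter screen measures viability as intracellular ATP by CellTiter-Glo luminescence after 30 min at room temperature.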

[8] = qHTS assay for cell viability of HEK293 cells (AID 743288); details: ATP luminescence (CellTiter-Glo), 18 h, active compounds read low; note: % is set by controls: 0 for no effect and ±100 for the full control effect; nearly all actives have a fitted effect of over 50% in size
How it was run: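 HEK293 parental, 2,000 cells/well; ≥5 h pre-incubation 37 C; pintool compound addition; 18 h, 37 C; CellTiter-Glo 30 min RT; luminescence read.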

[9] = qHTS assay for cell viability of the p53RE-bla HCT-116 cell line (AID 743292); note: % is set by controls: 0 for no effect and ±100 for the full control effect; nearly all actives have a fitted effect of over 55% in size
How it was run: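 HCT-116 p53RE-bla cells seeded 4,000/well; 5 h at 37 C; compound (DMSO) added; 16 h at 37 C; CellTiter-Glo added, 30 min RT; luminescence read.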

[10] = molecular target: Nuclear receptor subfamily 1 group I member 2 (Rattus norvegicus) (UniProt Q9R1A7); assay: qHTS assay for small molecule activators of the rat pregnane X receptor (rPXR) signaling pathway (AID 651751; call rule not given here; note: 0% is about no effect); details: rPXR reporter cells, luciferase (One-Glo), 24 h
Sequence of Nuclear receptor subfamily 1 group I member 2 (Rattus norvegicus) (Q9R1A7 whole entry, looked up): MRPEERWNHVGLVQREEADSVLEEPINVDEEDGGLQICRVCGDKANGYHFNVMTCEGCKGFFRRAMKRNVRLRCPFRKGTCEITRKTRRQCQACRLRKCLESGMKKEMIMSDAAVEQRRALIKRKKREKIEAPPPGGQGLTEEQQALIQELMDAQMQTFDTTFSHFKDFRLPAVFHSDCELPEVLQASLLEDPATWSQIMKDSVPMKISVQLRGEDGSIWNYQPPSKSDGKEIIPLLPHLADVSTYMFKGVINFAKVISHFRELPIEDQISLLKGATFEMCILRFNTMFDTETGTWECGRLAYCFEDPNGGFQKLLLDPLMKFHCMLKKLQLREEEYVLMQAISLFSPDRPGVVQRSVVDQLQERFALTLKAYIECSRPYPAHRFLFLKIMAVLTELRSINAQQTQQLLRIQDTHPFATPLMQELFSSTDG

[11] = qHTS assay for small molecule activators of the human pregnane X receptor (PXR) signaling pathway (AID 720659; call rule not given here; note: 0% is about no effect)
[12] = molecular target: Peroxisome proliferator-activated receptor alpha (Homo sapiens) (UniProt Q07869); assay: qHTS assay for small molecule agonists of the peroxisome proliferator-activated receptor alpha (PPARalpha) signaling pathway (AID 651778); details: PathHunter PPARalpha complementation, chemiluminescence, 6 h; active compounds read high; note: % of control where 0% means no effect
Sequence of Peroxisome proliferator-activated receptor alpha (Homo sapiens) (Q07869 whole entry, looked up, the tested form may be a part): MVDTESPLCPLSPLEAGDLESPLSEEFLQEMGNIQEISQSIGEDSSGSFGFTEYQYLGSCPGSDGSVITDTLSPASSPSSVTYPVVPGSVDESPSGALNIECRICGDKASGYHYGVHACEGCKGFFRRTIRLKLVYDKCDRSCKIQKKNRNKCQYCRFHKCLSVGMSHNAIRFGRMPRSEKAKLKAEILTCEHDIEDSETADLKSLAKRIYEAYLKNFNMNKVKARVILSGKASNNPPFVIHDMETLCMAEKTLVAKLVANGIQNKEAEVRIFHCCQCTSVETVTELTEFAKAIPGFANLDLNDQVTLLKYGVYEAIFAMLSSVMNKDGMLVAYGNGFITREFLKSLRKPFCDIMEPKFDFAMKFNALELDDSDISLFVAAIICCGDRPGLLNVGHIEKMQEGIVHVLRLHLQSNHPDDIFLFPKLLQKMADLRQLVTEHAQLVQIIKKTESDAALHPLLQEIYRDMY
How it was run: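 Enzyme-fragment complementation assay in which ligand-bound PPARalpha translocates and forms an active enzyme that generates chemiluminescence. Cells were plated overnight, exposed to compound for 6 hr at 37 C, and then given detection reagent for 60 min at room temperature.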

[13] = qHTS assay to identify small molecules that stimulate interleukin-8 (IL-8) secretion (AID 651758; active = well fitted activation curve with a large enough effect in the signal ratio; the % refers to the signal ratio; note: 0% is about no effect)
How it was run: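 THP-1 cells (2000/well) exposed to compound 16 h at 37 C; secreted IL-8 then detected by HTRF with cryptate- and XL665-labelled anti-IL-8 antibody pair after 1-3 h at room temperature.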

[14] = molecular target: Tumor necrosis factor (Homo sapiens) (UniProt P01375); assay: qHTS assay to identify small molecules that stimulate Tumor Necrosis Factor-alpha (TNF-alpha) secretion (AID 651757; active = well fitted curve in the direction sought with a large enough effect in the signal ratio; the % refers to the signal ratio; note: 0% is about no effect)
Sequence of Tumor necrosis factor (Homo sapiens) (P01375 whole entry, looked up): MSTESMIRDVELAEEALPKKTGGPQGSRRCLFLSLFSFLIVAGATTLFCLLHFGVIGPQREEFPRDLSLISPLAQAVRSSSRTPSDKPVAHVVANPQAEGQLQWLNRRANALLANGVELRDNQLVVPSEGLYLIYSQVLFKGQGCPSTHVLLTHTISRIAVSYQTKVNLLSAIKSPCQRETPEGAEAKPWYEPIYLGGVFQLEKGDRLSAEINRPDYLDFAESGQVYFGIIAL
How it was run: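 Secreted TNF-alpha from compound-treated THP-1 cells (17 hrs, 37 C) was quantified with a homogeneous time-resolved fluorescence antibody assay.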

Cc1nc2ccc(Cl)cc2[nH]1
inactive: Potency [1] | Potency [2] | activation [3] 3.58% | Potency [4] | outcome [5] | Potency [6] | max response [7] -4.37% | max response [8] 5.07% | Potency [9] | max response [10] -1.68% | outcome [11]

Cc1ccc(C)o1
inactive: Potency [1] | Potency [2] | activation [3] -0.971% | max response [12] -7.85% | Potency [4] | outcome [5] | Potency [6] | max response [7] -12.8% | max response [8] -6.28% | Potency [9] | max response [10] -1.6% | outcome [11]

C[C@@H]1CC2(OC[C@]3(C)O[C@H]23)O[C@H]2C[C@@]3(C)[C@@H]4CC[C@H]5C(C)(C)C(O[C@@H]6OC[C@@H](O)[C@H](O)[C@H]6O)CC[C@@]56C[C@@]46CC[C@]3(C)[C@@H]12 (some centres undefined)
inactive: Potency [1] | Potency [2] | activation [3] -1.5% | max response [12] 0.712% | Potency [4] | outcome [5] | max response [7] -3.07% | max response [8] -22.4% | Potency [9] | max response [10] 2.43% | outcome [11]

O=C(O)c1cc(Cl)cc(Cl)c1
inactive: Potency [1] | Potency [2] | Potency [13] | activation [3] 0.13% | outcome [5] | Potency [6] | max response [7] 0.662% | max response [8] 9.31% | Potency [9] | max response [10] -3.46% | outcome [11]

CCOc1cccc(N)c1
inactive: Potency [1] | Potency [2] | activation [3] 1.67% | Potency [4] | outcome [5] | Potency [6] | max response [7] -7.78% | max response [8] 5.75% | Potency [9] | max response [10] -4.44% | outcome [11]

O=C1OC(=O)c2cc([N+](=O)[O-])ccc21
inactive: Potency [1] | Potency [2] | Potency [13] | activation [3] -0.234% | Potency [4] | outcome [5] | Potency [6] | max response [7] -1.02% | max response [8] -5.72% | Potency [9] | max response [10] -0.914% | outcome [11]

CC(=O)OC(C)C
inactive: Potency [1] | Potency [2] | activation [3] -2.35% | max response [12] -3.3% | Potency [4] | outcome [5] | Potency [6] | max response [7] -4.19% | max response [8] 1.6% | Potency [9] | max response [10] -1.92% | outcome [11]

O=C(O)c1ccc(C(=O)O)cc1
inactive: Potency [1] | Potency [2] | Potency [13] | activation [3] -0.394% and -1.3% | max response [12] -2.31% and 0.244% | Potency [4] | outcome [5] | max response [7] -2.71% and -15.5% | max response [8] 8.37% and 1.4% | Potency [9] | max response [10] -1.05% and -0.301% | outcome [11]

Cc1cccc2cccnc12
inactive: Potency [1] | Potency [2] | activation [3] -0.26% | max response [12] 3.59% | Potency [4] | outcome [5] | Potency [6] | max response [7] -7.04% | max response [8] -0.0071% | Potency [9] | max response [10] -0.272% | outcome [11]

NC(=O)c1cccc([N+](=O)[O-])c1
inactive: Potency [1] | Potency [2] | activation [3] 0.373% | max response [12] 2.42% | Potency [4] | outcome [5] | Potency [6] | max response [7] -9.57% | max response [8] -1.82% | Potency [9] | max response [10] 6.83% | outcome [11]

Cc1cc(C)cc(N)c1
inactive: Potency [1] | Potency [14] | activation [3] 2.65% | max response [12] -1.33% | Potency [4] | outcome [5] | max response [7] -5.34% | max response [8] -3.25% | Potency [9] | max response [10] 9.8% | outcome [11]

CCCC=O
inactive: Potency [1] | Potency [14] | activation [3] -0.933% | Potency [4] | outcome [5] | Potency [6] | max response [7] -6.36% | max response [8] -2.32% | Potency [9] | max response [10] 1.21% | outcome [11]

CCc1ccccc1
inactive: Potency [1] | Potency [14] | activation [3] 3.73% | max response [12] -3.6% | Potency [4] | outcome [5] | Potency [6] | max response [7] -7.67% | max response [8] -3.72% | Potency [9] | max response [10] -0.471% | outcome [11]

Nc1cccc(N)c1
active: Potency [1] 21.1 µM
inactive: Potency [14] | activation [3] 4.51% | max response [12] -0.676% | Potency [4] | outcome [5] | Potency [6] | max response [7] -7.64% | Potency [9] | max response [10] 11.3% | outcome [11]

CCCCCCO
inactive: Potency [2] | Potency [14] | Potency [13] | activation [3] -0.44% | Potency [4] | outcome [5] | Potency [6] | max response [7] 4.6% | Potency [9] | max response [10] 2.06% | outcome [11]

CC/C=C1/OC(=O)c2ccccc21
inactive: Potency [1] | Potency [14] | activation [3] 0.751% | max response [12] -2.48% | Potency [4] | outcome [5] | Potency [6] | max response [7] 4.48% | max response [8] -15.4% | Potency [9] | max response [10] -1.09% | outcome [11]

COc1cccc2sc(N)nc12
inactive: Potency [1] | max response [12] -2.03% | Potency [4] | outcome [5] | Potency [6] | max response [7] 1.42% | max response [8] -3.84% | Potency [9] | max response [10] 8.89% | outcome [11]
